{"source": "PubChem BioAssay AID2517", "about": "(National Center for Advancing Translational Sciences (NCATS), 2010)", "note": "Values joined by “and” are separate entries in the source; they are usually repeats but may differ in a detail not shown here. Equal entries are not always repeated. Out of some 350,000 compounds screened, about 1,200 (0.34%) were called active. About 3% were inconclusive and are not listed. Calls come from the whole dose curve; as a rule, active = well fitted inhibition curve with a large enough effect; inconclusive = small, poorly fitted or top-dose-only effect; inactive = no such curve, though single readings can be large or run the other way. Shown is part of a subset that was picked to be rich in actives. A structure can be active in one record and inactive in another. Potency is the fitted concentration of half-maximal effect."}
{"biological_target": "DNA repair nuclease/redox regulator APEX1 (Homo sapiens) (UniProt P27695)", "sequence (P27695 whole entry, looked up)": "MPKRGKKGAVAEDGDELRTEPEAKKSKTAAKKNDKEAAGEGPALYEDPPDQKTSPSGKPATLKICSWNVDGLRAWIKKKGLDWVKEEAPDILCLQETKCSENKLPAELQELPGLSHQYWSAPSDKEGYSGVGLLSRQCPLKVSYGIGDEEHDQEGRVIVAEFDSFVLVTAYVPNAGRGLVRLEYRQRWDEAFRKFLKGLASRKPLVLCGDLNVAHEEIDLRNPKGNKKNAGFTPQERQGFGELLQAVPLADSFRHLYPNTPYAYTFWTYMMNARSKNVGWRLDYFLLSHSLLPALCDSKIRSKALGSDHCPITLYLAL", "assay": "qHTS Assay for Inhibitors of the Human Apurinic/apyrimidinic Endonuclease 1 (APE1); note: nearly all actives have a fitted effect of over 55% in size;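 for activity change, negative = inhibition: plate controls were vehicle for no effect and reference inhibitor for full effect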", "details": "recombinant APE1, TAMRA/BHQ-2 abasic DNA cleavage fluorescence; activity change, negative = inhibition: at 65.8 µM (top of the series)", "in_short": "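APE1 at 0.75 nM preincubated 15 min at room temperature with compound. Reaction then started with 50 nM double-stranded THF-abasic substrate labelled with TAMRA/BHQ-2, and 525/598 nm fluorescence read kinetically. Activity taken as third-minus-first read difference, normalized to DMSO and NSC13755 controls.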"}
{"smiles": "O=C1c2cccc3cccc(c23)C(=O)N1CCCCCc1n[nH]c(=S)o1", "activity change, negative = inhibition": "10.6% (inactive)"}
{"smiles": "Cc1cc(C)cc(OCC(=O)NC(C)c2ccccc2)c1", "note": "(stereo not given)", "activity change, negative = inhibition": "-52.8% (active)"}
{"smiles": "O=C(c1ccco1)N1CCC[C@@]2(CCN(c3ccccc3)C2)C1", "activity change, negative = inhibition": "2.31% (inactive)"}
{"smiles": "CCOC(=O)c1sc2nc(CSCC(=O)OCc3ccc(C(=O)OC)o3)[nH]c(=O)c2c1C", "activity change, negative = inhibition": "0.388% (inactive)"}
{"smiles": "C=CCNc1oc(-c2cccnc2)nc1C#N", "activity change, negative = inhibition": "24.9% (inactive)"}
{"smiles": "COC(=O)[C@@H]1C[C@@]2(O)[C@H](O)[C@H](O)[C@H](O)C[C@H]2N1CC1CCCCC1", "activity change, negative = inhibition": "-5.46% (inactive)"}
{"smiles": "OC(CCl)CCl", "activity change, negative = inhibition": "0.823% (inactive)"}
{"smiles": "COc1ccc2c(c1)O[C@@H](c1ccc3c(c1)OCO3)[C@H](OC(=O)NCc1ccco1)C2=O", "activity change, negative = inhibition": "2.67% (inactive)"}
{"smiles": "COc1ccc(C2=Nn3c(nnc3-c3ccccc3F)SC2)cc1OC", "activity change, negative = inhibition": "-5.88% (inactive)"}
{"smiles": "O=C(Cl)c1ccc([N+](=O)[O-])cc1", "activity change, negative = inhibition": "21.4% (inactive)"}
{"smiles": "O=C(CCC1CCCN(C(=O)Cc2ccc(F)cc2)C1)N1CCN(c2ccccn2)CC1", "note": "(stereo not given)", "activity change, negative = inhibition": "2.95% (inactive)"}
{"smiles": "CC[C@H](C)[C@@H](NC(=O)O[C@@H]1C(=O)c2cc(OC)ccc2O[C@H]1c1cccc(OC)c1)C(=O)OC", "activity change, negative = inhibition": "-2.71% (inactive)"}
{"smiles": "O=C(NCCc1ccco1)c1nn(Cc2ccccc2)c(=O)c2ccccc12", "activity change, negative = inhibition": "-6.32% (inactive)"}
{"smiles": "Cc1ccccc1OCCC(=O)OCC(=O)NC(C)c1ccccc1", "note": "(stereo not given)", "activity change, negative = inhibition": "0.618% (inactive)"}
{"smiles": "COc1ccccc1N1CCN(CC(=O)NC(=O)NCc2ccco2)CC1", "activity change, negative = inhibition": "2.75% (inactive)"}
{"smiles": "C=C1C([C@@]2(C)C(OC(C)=O)CC(=O)O[C@@](C)(COC(C)=O)C2CC(=O)OC)C(OC=O)C(OC(=O)C(O)C(C)CC)[C@]2(C)C(c3ccoc3)CC(=O)C12O", "note": "(stereo not given in full)", "activity change, negative = inhibition": "-3.23% (inactive)"}
{"smiles": "COc1cccc([C@@H]2Oc3ccc(Br)cc3C(=O)[C@H]2OC(=O)NCCc2ccc(OC)c(OC)c2)c1", "activity change, negative = inhibition": "4.49% (inactive)"}
{"smiles": "CC(C)[C@@H](OCc1ccccc1)[C@H](C)/C=N\\OC[C@@H](C)[C@H](OCc1ccccc1)C(C)C", "activity change, negative = inhibition": "-2.11% [at 12.4 µM] (inactive)"}
{"smiles": "O=C(Nc1ccccc1)/C(=C\\c1ccco1)NC(=O)c1ccco1", "activity change, negative = inhibition": "39.5% (inactive)"}
{"smiles": "Cc1ccc(C(=O)Nc2ccc3c(c2)OCO3)cc1S(=O)(=O)N1CCCCC1", "activity change, negative = inhibition": "-8.39% (inactive)"}
{"smiles": "Cc1ccc(OCCCC(=O)NC(C)c2ccccc2)c(C)c1", "note": "(stereo not given)", "activity change, negative = inhibition": "0.614% (inactive)"}
{"smiles": "CC(C)=CCN1CCC2(CCc3ccccc32)CC1", "activity change, negative = inhibition": "-0.233% (inactive)"}
{"smiles": "COCCNC(=O)Nc1ccc2nc(-c3ccco3)c(-c3ccco3)nc2c1", "Potency": "6.31 µM (active)"}
{"smiles": "CCOC(=O)C1=NO[C@@]2(C=C(Br)C(=O)[C@H]3O[C@H]32)C1", "Potency": "7.94 µM (active)"}
{"smiles": "COc1ccccc1CNc1ccnc(-c2c(C)noc2C)n1", "activity change, negative = inhibition": "-1.54% (inactive)"}
{"smiles": "O=C(CSc1nnc(-c2cccc([S+](=O)([O-])N3CCCC3)c2)n1-c1ccccc1)Nc1cccc(C(F)(F)F)c1", "activity change, negative = inhibition": "6.08% (inactive)"}
{"smiles": "Oc1ccc(O)c2c(O)cccc12", "Potency": "1.78 µM (active)"}
{"smiles": "CN(C(=O)COC(=O)c1cc(-c2ccco2)nc2ccccc12)C1CCS(=O)(=O)C1", "note": "(stereo not given)", "Potency": "7.94 µM (active)"}
{"smiles": "C=CC1=C(C(=O)O)N2C(=O)[C@@H](NC(=O)/C(=N\\OCC(=O)O)c3csc(N)n3)[C@H]2SC1", "Potency": "11.9 µM (active)"}
{"smiles": "CCOC(=O)C1=C(C)N=C2c3ccccc3C(=O)C2C1c1ccc(Br)cc1", "note": "(stereo not given)", "Potency": "inactive"}
{"smiles": "S=C(NCCCc1cnc[nH]1)NCCCN(Cc1ccc(Cl)c(Cl)c1)c1ccc(Br)cn1", "activity change, negative = inhibition": "-1.31% (inactive)"}
{"smiles": "COc1ccc(/C=C/NC(=O)c2ccc(OC)cc2)cc1", "activity change, negative = inhibition": "3.93% [at 12.4 µM] (inactive)"}
{"smiles": "Oc1cc(O)c2c(c1)OC(c1ccc(O)c(O)c1)C(O)C2", "note": "(stereo not given)", "Potency": "inactive and 3.16 µM (active)"}
{"smiles": "O=C(c1cc(C(F)(F)F)cc(C(F)(F)F)c1)N1CCC2(CCCN(c3ccccn3)C2)CC1", "activity change, negative = inhibition": "2.05% (inactive)"}
{"smiles": "CC[C@H](C)[C@H](NC(=O)[C@H](CCCNC(=N)N)NC(=O)[C@H](CCCNC(=N)N)NC(=O)[C@H](CC(C)C)NC(=O)[C@H](Cc1ccccc1)NC(=O)CNC(=O)CNC(=O)[C@@H](N)Cc1ccc(O)cc1)C(=O)N[C@@H](CCCNC(=N)N)C(=O)N1CCC[C@H]1C(=O)N[C@@H](CCCCN)C(=O)N[C@@H](CC(C)C)C(=O)N[C@@H](CCCCN)C(=O)N[C@@H](Cc1c[nH]c2ccccc12)C(=O)N[C@@H](CC(=O)O)C(=O)N[C@@H](CC(N)=O)C(=O)N[C@@H](CCC(N)=O)C(=O)O", "activity change, negative = inhibition": "-1.98% (inactive)"}
{"smiles": "c1ccc2cc(C3=NCCN3)ccc2c1", "activity change, negative = inhibition": "-6.2% (inactive)"}
{"smiles": "CC(Oc1ccccc1)C(=O)N[C@@H]1C(=O)N2[C@@H]1SC(C)(C)[C@@H]2C(=O)O", "note": "(stereo not given in full)", "activity change, negative = inhibition": "-2.93% [at 21 µM] (inactive)"}
{"smiles": "O=C(CCC1CCCN(C(=O)c2ccc(F)c(F)c2)C1)N1CCN(c2ccccn2)CC1", "note": "(stereo not given)", "activity change, negative = inhibition": "5.21% (inactive)"}
{"smiles": "Cc1ccc(C(=O)O)cc1-c1ccc(/C=C2\\SC(=O)N(CC(=O)Nc3ccc4c(c3)OCO4)C2=O)o1", "Potency": "7.52 µM (active)"}
{"smiles": "O=C(OCC(COC(=O)c1ccccc1)(COC(=O)c1ccccc1)COC(=O)c1ccccc1)c1ccccc1", "activity change, negative = inhibition": "5.41% (inactive)"}
{"smiles": "C=C/C1=C/Cc2ccccc2[C@H](C[N+](=O)[O-])C(C(=O)OC)(C(=O)OC)C1", "activity change, negative = inhibition": "-2.02% (inactive)"}
{"smiles": "COc1ccc2c3c1OC1CC(O)C=C[C@@]31CCN(C)C2", "note": "(stereo not given in full)", "activity change, negative = inhibition": "16.1% (inactive)"}
{"smiles": "C[C@@H]1O[C@@H](O[C@@H]2[C@@H](O)[C@H](OCCc3ccc(O)c(O)c3)O[C@H](CO[C@@H]3O[C@H](CO)[C@@H](O)[C@H](O)[C@H]3O)[C@H]2OC(=O)/C=C/c2ccc(O)c(O)c2)[C@H](O)[C@H](O)[C@H]1O", "activity change, negative = inhibition": "-8.3% (inactive)"}
{"smiles": "CC[C@H](C)[C@H](NC(=O)[C@H](Cc1ccc(O)cc1)NC(=O)[C@@H](NC(=O)[C@H](CCCN=C(N)N)NC(=O)[C@@H](N)CC(=O)O)C(C)C)C(=O)N[C@@H](Cc1cnc[nH]1)C(=O)N1CCC[C@H]1C(=O)N[C@@H](Cc1ccccc1)C(=O)O", "activity change, negative = inhibition": "13.4% (inactive)"}
{"smiles": "Cc1nn(CC(=O)Nc2ccc3c(c2)OCO3)c(C)c1[N+](=O)[O-]", "activity change, negative = inhibition": "2.88% (inactive)"}
{"smiles": "Cc1sc2nc(CSCC(=O)NC3CCCCC3)[nH]c(=O)c2c1C", "activity change, negative = inhibition": "-5.32% (inactive)"}
{"smiles": "O=C(c1ccncc1)N1CCC2(CCCN(C(c3ccccc3)c3ccccc3)C2)CC1", "activity change, negative = inhibition": "-0.643% (inactive)"}
{"smiles": "O=C1C(c2[nH]c3ccccc3c2O)=Nc2ccccc21", "Potency": "7.94 µM (active) and 3.98 µM (active)"}
{"smiles": "NC(=O)CCN1CCN(S(=O)(=O)/C=C/c2ccccc2)CC1", "activity change, negative = inhibition": "-12.8% (inactive)"}
{"smiles": "O=C(CN1C(=O)c2cccc3cccc(c23)C1=O)N1CCCCC1", "activity change, negative = inhibition": "0.89% (inactive)"}
